High-throughput results (PubChem BioAssay)
Bst PK mod: modulators of Bacillus stearothermophilus pyruvate kinase | purified pyruvate kinase, luminescence ATP production; ribose 5-phosphate activator present at AC10 | Potency, µM | AID 361 | 51,000 tested, 1.2% active; in the data active = potency below about 11 µM; inconclusive = mostly about 12 µM to 25 µM;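 the screen sought inhibitors and activators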;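 note: scaled between full activation by ribose 5 phosphate and full inhibition by luteolin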
HSD17B inhib: blocks hydroxysteroid 17-beta dehydrogenase activity; Q99714; recombinant HSD17B10, NADH fluorescence kinetic; Potency, µM (doses to about 57.1 µM), inactives show at the top dose activity change, negative = inhibition, usual class: inhibitors; 75,000 tested, 7.6% active; AID 893;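 note: the protocol describes HADH2 (HSD17B10) and not the HSD17B4 of the title; nearly all actives have a fitted effect of over 70% in size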
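20 nM HADH2, pH 9.0 Tris/Tween; cpd preinc 15 min RT; start w/ 1 mM NAD+ + 90 uM b-hydroxybutyryl-CoA; kinetic fluor ex360/em450 q30s x 4 min; delta last-first.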
Luciferase inh: inhibitors of firefly luciferase. P08659. purified firefly luciferase, luminescence, 8 min. Potency, µM (series often up to 57.1 µM), for the others: at the top dose activity change, negative = inhibition, most hits filed as inhibitors. 72,000 tested, 2.2% active. AID 411; note: nearly all actives have a fitted effect of over 40% in size
Target sequence (P08659 whole entry, looked up): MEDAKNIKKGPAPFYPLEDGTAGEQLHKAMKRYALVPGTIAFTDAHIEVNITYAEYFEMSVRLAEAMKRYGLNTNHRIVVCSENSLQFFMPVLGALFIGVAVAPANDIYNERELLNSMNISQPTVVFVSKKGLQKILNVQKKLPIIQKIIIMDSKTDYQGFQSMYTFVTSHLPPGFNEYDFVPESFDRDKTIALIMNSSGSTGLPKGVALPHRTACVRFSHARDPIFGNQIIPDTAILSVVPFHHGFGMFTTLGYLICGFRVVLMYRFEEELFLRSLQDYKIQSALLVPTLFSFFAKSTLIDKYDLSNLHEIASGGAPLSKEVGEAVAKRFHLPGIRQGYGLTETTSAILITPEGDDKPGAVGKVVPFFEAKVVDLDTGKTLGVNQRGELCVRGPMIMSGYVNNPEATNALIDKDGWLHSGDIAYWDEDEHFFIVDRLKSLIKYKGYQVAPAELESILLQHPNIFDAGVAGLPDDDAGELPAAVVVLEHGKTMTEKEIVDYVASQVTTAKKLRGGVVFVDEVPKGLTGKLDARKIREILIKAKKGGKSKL
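qHTS concentration-response profiling: light output of P. pyralis luciferase with luciferin and 10 uM ATP, imidazole buffer pH 7.2. Read by luminescence after 8-min room-temperature incubation.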
ERK AVP block: blocks ERK signaling stimulated by vasopressin | HEK293-V1b, vasopressin-stimulated pERK AlphaScreen | Potency, µM (titrated, usually from 57.5 µM), inactives show at the top dose activity, negative = inhibition, actives largely listed as inhibitors | 72,000 tested, 0.99% active; note: nearly all actives have a fitted effect of over 55% in size
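HEK293 cells stably expressing V1b receptor, preincubated 30 min at 37 °C with compound, then stimulated 5 min with 25 nM vasopressin. Phospho-ERK by AlphaScreen SureFire after 5 h RT; normalized to DMSO and vasopressin; AC50 by Hill fit.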
ALOX15 inhib: inhibitors of human 15-lipoxygenase (ALOX15) | Potency, µM (doses to about 57.1 µM), without a hit: at the highest dose activity change, negative = inhibition, hits mostly inhibitors | purified 15hLO-1, xylenol orange hydroperoxide absorbance | P16050 | 74,000 tested, 1.4% active; note: nearly all actives have a fitted effect of over 55% in size
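Compounds were preincubated 15 min at room temperature with 40 nM purified human enzyme (25 mM Hepes pH 7.5, 0.01% Triton X-100); 50 uM arachidonic acid reacted 6 min. Fe-xylenol orange detection, 30 min, absorbance ratio 573/405 nm.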
HADH2 inh: blocks human hydroxyacyl-CoA dehydrogenase type II | Q99714 | recombinant HADH2, NADH fluorescence, beta-hydroxybutyryl-CoA | Potency, µM (doses to about 57.1 µM), for inactives: at the top dose activity change, negative = inhibition, most hits filed as inhibitors | 73,000 tested, 3.4% active; note: nearly all actives have a fitted effect of over 60% in size
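Activity measured as NADH fluorescence gain (360/450 nm), taken as the change between first and last reads of a 4-min kinetic run. Conditions: pH 9.0 Tris buffer, 20 nM E. coli-expressed His-tagged enzyme, 1 mM NAD+, 90 uM beta-hydroxybutyryl-CoA; 15-min compound preincubation.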
* hit, by the source's call; ? = inconclusive; . = not tested or not shown; ! = not active in a repeat; [ ] = dose if it differs, or a comment. Rows were chosen to be rich in hits. Some 11% of all compounds tested hit in one or more screens of this group. Unless noted, calls come from the whole dose curve; as a rule, active = well fitted curve in the direction sought with a large enough effect; inconclusive = small, poorly fitted or top-dose-only effect, or another doubt; inactive = no such curve, though single readings can be large; an effect the other way counts as inactive or inconclusive. Unless noted, % is set by controls: 0 for no effect and ±100 for the full control effect; potency is the fitted concentration of half-maximal effect.

SMILES | Bst PK mod | HSD17B inhib | Luciferase inh | ERK AVP block | ALOX15 inhib | HADH2 inh
CS(=O)(=O)N(CC(=O)O)c1ccccc1 | . | 3.3% | . | . | 4.7% | -2.1%
CC1N(C)c2cc(NC(=O)c3ccco3)ccc2C1(C)C (stereo not given) | . | 7.5% | 15.8µM* | -20.7% | -14.6% | 11.1%
CCCN1CCN(CCCNC(=O)c2cc3c(=O)n(C)c4ccccc4c3n2C)CC1 | . | 25.1µM* | 1.5% | -9.1% | -3.3% | -7.7%
COc1ccc2nc(SCC(=O)Nc3ccc(S(=O)(=O)N4CCCC4)cc3)c(C#N)cc2c1 | >57 | 20µM* | 4.1% | 0.1% | -1.2% | -15.7%
CCNc1ncc2nc(CCc3ccccc3)c(=O)n(-c3ccccc3)c2n1 | . | 25.1µM* | 0.6%[11.4 µM] | -19.1% | ? | -192.5%
CCOC(=O)C1=C(C)NC(=O)NC1/C(C)=C/c1ccccc1 (stereo not given) | . | 3.5% | -0.6% | 31.6µM* | -11.9% | 10.0%
O=C(Nc1ccc2c(c1)OCCO2)NC12CC3CC(CC(C3)C1)C2 | . | 5.4% | 12.6µM* | -12.5% | 2.2% | 5.8%
Nc1ccc(C(=O)C[C@H](N)C(=O)O)cc1O | . | 1.4%[11.4 µM] | 2.1%[11.4 µM] | 10.5%[11.5 µM] | 14.1%[11.4 µM] | 2.9%[11.4 µM]
CCOC(=O)c1cc2c(=O)n3cccc(C)c3nc2n(Cc2cccnc2)c1=N | >25.6 | . | 0.8%[25.5 µM] | . | . | .
c1ccc(B2OC[C@@H]3OB(c4ccccc4)O[C@H]([C@@H]4COB(c5ccccc5)O4)[C@@H]3O2)cc1 | . | 11.3%[11.4 µM] | 0.6%[11.4 µM] | 5.4%[11.5 µM] | 10.5%[11.4 µM] | 10.9%[11.4 µM]
COc1ccc(-c2nc3cnc(OCc4ccccc4)nc3n(CCC#N)c2=O)cc1 | . | 12.6µM* | -0.4%[11.4 µM] | 8.3% | 4.7% | 11.3%
c1ncc(-c2ccc3c(c2)OCO3)c(NCCc2cnc[nH]2)n1 | . | ? | 0.5%[2.29 µM] | 3.0% | 10.3% | -6.0%
CCC1=C2CC[C@H]3C(=O)NC(=O)[C@H]3[C@H]2[C@@]2(C)C(=NCCOC)OC(=O)N2C1=O | . | 14.6% | . | 17.1% | . | .
COc1cc(/C=C\C(=O)CC(=O)/C=C\c2ccc(O)c(OC)c2)ccc1O | . | . | -15.5%[11.4 µM] | . | . | 7.94µM*
CCCCNN | . | 6.9%[11.4 µM] | 1.7%[11.4 µM] | -1.5%[11.5 µM] | ? | -10.0%[11.4 µM]
C=C(C)C(O)/C=C/c1cccc(OC)c1 (stereo not given) | . | -3.9%[11.4 µM] | . | 12.2%[11.5 µM] | 1.6%[11.4 µM] | 2.6%[11.4 µM]
Fc1ccc(-c2cc3nc(-c4ccccc4)cc(N4CCOCC4)n3n2)cc1 | ? | 12.6µM* | -0.6% | -1.5% | 3.1% | 10µM*
COc1ccc(-c2noc(CCC(=O)Nc3cc(OC)ccc3OC)n2)cc1 | >57 | 7.7% | -11.5% | -21.6% | 5.9% | 3.7%
CC1CCCCN1C(=O)CSc1nnc(-c2ccc(Cl)s2)o1 (stereo not given) | >57 | 31.6µM* | -4.4% | 14.8% | -6.1% | -20.0%
CN1CC[C@@]2(CCCN(S(=O)(=O)c3ccccc3)C2)C1 | . | -5.5% | -3.2%[11.4 µM] | 4.1% | -25.7% | -7.3%
CCN(CC)S(=O)(=O)c1ccc2c3c(cccc13)C(=O)N2 | . | 25.1µM* | 2.5% | . | -12.6% | ?
COC(=O)[C@@H]1C[C@H]1[C@@H](NC(=O)c1ccc(Br)cc1)c1ccccc1 | . | -8.1% | . | -2.0% | 6.0% | 16.8%
NCCC[C@@H](CC(=O)N[C@@H]1CCNC[C@H]1C(=O)N[C@H](CC(=O)N[C@@H](CCC(=O)O)CC(=O)O)Cc1c[nH]c2ccccc12)NC(=O)C[C@H](CO)NC(=O)[C@@H]1CCCC[C@H]1N | . | . | . | . | . | 12.1%
CSc1ncnc2c1ncn2[C@@H]1O[C@@H](CO)[C@H](O)O[C@@H]1O | . | 10.7%[11.4 µM] | 2.4%[11.4 µM] | 12.3%[11.5 µM] | -7.4%[11.4 µM] | -9.0%[11.4 µM]
O=c1cc(-c2cccc(O)c2O)oc2ccccc12 | . | 31.6µM* | 0.5%[11.4 µM] | -41.4% | ? | ?
Cn1c2ccccc2c2c(C(=O)O)cn(C3CCCC3)c(=O)c21 | . | 31.6µM* | -4.4% | . | -3.7% | ?
Cn1c(-c2ccc3c(c2)OCO3)cnc1NCc1ccc(Cl)cc1 | >57 | 31.6µM* | -0.8% | -25.1% | ? | 0.0%
